Assay results reported in PubChem BioAssay.
Calls of active or inactive are those of the source.

What was measured:
[1] = E. coli DRC41 culture turbidity changes, primary screen, E. coli filamentation inducer project, strain DRC41, OD650, 48 h (AID 1152);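 note: E. coli MC1000 strain DRC41 lacking acrAB efflux pump and sulA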; conditions: E. coli DRC41 (acrAB sulA), higher = more signal, called active from +8 up or from −8 down
[2] = small-molecule binders of probe aLefty1, primary screen, biochemical, small-molecule microarray, 635/667 nm fluorescence (AID 1153); conditions: higher = more signal;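 note: score merges spot fluorescence with signal-to-noise ratio from the scanned slide images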
[3] = PSAC antagonists in infected red cells, primary screen, cell-based, P. falciparum Indochina, OD700, 1 h (AID 1154); conditions: P. falciparum Indochina infected RBC osmotic lysis, higher = more signal, called active from +8 up or from −8 down
[4] = PSAC antagonists in infected red cells, primary screen, cell-based, P. falciparum Indochina, OD700, 2 h (AID 1155);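 note: lysis reports solute entry through the parasite surface anion channel PSAC; channel blockers reduce lysis of infected cells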; conditions: P. falciparum Indochina infected erythrocytes, osmotic lysis OD700; higher = more signal, called active from +8 up or from −8 down
[5] = osmotic lysis modulators in infected erythrocytes, primary screen, PSAC antagonist project, cell-based, P. falciparum Indochina, OD700, 3 h (AID 1156); conditions: higher = more signal, called active from +8 up or from −8 down
[6] = PSAC antagonists in infected red cells, primary screen, cell-based, P. falciparum Indochina, OD700, 18 h (AID 1157); conditions: P. falciparum Indochina infected erythrocytes, osmotic lysis OD700, 18 h; higher = more signal, called active from +8 up or from −8 down
[7] = modulators of S6 phosphorylation in cells, primary screen, cell-based, A549, cytoblot, luminescence, serum-stimulated (AID 1158); conditions: A549 phospho-S6 cytoblot, 5 h, higher = more signal;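 note: serum-stimulated A549 lung adenocarcinoma cells; signal is phosphorylated S6 detected by cytoblot immunostaining with HRP secondary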
[8] = molecular target: NADPH oxidase 2 (Homo sapiens) (UniProt P04839); assay: NOX2-dependent H2O2 signal modulators, primary screen, NOX inhibitor project, cell-based, HEK293-NOX2, PMA-stimulated, Amplex Red fluorescence (AID 1159); conditions: 45 min, higher = more signal, called active from +8 up or from −8 down; note: test concentration not given here
[9] = molecular target: NADPH oxidase 4 (Homo sapiens) (UniProt Q9NPH5); assay: NOX4-dependent H2O2 signal modulators, primary screen, NOX inhibitor project, cell-based, HEK293-NOX4, tetracycline-induced, Amplex Red fluorescence (AID 1160); conditions: 45 min, higher = more signal, called active from +8 up or from −8 down
[10] = molecular target: NADPH oxidase 5 (Homo sapiens) (UniProt Q96PH1); assay: NOX5-dependent H2O2 signal modulators, primary screen, NOX inhibitor project, cell-based, HEK293-NOX5, Amplex Red fluorescence (AID 1161); conditions: HEK293-NOX5, ionomycin, 45 min, higher = more signal
Chain of NADPH oxidase 5 (Homo sapiens) (Q96PH1 whole entry, looked up): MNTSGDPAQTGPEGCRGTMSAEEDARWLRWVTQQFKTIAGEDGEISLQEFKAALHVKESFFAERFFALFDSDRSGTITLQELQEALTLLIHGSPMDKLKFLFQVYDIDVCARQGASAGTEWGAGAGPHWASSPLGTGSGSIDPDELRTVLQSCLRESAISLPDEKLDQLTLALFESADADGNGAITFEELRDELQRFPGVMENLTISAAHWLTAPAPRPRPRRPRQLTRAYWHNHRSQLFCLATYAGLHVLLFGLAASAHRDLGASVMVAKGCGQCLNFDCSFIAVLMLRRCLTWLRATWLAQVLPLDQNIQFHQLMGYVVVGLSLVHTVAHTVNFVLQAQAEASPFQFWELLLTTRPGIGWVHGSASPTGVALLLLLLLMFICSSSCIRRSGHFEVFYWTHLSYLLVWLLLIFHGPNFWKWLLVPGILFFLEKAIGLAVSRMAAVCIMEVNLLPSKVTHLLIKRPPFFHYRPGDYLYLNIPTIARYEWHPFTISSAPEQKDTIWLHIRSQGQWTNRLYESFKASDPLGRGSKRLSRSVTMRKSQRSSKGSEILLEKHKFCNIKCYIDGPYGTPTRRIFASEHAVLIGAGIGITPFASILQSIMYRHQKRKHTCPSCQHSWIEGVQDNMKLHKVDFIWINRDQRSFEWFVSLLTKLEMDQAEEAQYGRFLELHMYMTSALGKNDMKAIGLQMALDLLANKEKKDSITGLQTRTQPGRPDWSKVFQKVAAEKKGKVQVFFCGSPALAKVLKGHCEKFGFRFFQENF

Chain of NADPH oxidase 4 (Homo sapiens) (Q9NPH5 whole entry, looked up): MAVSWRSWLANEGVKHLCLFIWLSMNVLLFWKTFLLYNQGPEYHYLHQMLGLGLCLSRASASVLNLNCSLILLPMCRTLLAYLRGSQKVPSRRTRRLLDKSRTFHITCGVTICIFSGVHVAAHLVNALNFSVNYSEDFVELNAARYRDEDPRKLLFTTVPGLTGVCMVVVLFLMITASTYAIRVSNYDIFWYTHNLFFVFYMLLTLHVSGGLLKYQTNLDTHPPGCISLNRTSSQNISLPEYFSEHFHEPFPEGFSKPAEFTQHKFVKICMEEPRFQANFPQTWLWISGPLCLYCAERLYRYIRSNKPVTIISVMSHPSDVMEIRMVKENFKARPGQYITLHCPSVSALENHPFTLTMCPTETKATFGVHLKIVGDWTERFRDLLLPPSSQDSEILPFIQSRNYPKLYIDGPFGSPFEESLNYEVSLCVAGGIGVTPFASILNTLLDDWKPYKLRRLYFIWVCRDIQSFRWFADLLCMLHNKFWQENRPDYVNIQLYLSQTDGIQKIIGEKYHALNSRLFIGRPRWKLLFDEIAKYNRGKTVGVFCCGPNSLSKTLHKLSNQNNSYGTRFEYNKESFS
Chain of NADPH oxidase 2 (Homo sapiens) (P04839 whole entry, looked up): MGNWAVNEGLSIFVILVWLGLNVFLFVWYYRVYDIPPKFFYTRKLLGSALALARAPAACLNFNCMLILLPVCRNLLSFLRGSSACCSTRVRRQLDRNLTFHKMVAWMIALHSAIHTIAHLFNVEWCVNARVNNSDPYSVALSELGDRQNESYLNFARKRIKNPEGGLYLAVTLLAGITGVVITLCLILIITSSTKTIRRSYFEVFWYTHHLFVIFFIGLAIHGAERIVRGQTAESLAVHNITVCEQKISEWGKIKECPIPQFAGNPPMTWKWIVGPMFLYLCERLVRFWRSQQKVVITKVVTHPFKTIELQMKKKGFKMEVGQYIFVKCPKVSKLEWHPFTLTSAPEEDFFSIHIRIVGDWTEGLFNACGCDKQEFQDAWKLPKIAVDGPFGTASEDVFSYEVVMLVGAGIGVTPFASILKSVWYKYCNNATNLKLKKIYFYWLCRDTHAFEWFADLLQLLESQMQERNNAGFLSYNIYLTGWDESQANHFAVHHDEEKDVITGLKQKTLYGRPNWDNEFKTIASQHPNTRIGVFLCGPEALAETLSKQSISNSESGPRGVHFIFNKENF

Structure (SMILES) | z-score [1] | composite z-score [2] | z-score [3] | z-score [4] | z-score [5] | z-score [6] | z-score [7] | z-score [8] | z-score [9] | z-score [10]
CC1CC/C=C\[C@H]2OC34C=CCN(Cc5ccccc5)C(=O)[C@H]3N(CCO)C(=O)[C@@H]4C2C(=O)O1 (stereo not given in full) | 0.788 (inactive) | -0.0867 | 3.52 (inactive) | -0.133 (inactive) | 0.272 (inactive) | -0.18 (inactive) | -0.0144 | 1.66 (inactive) | 0.0441 (inactive) | 2.24
COC(=O)C(CC#Cc1ccc2c(c1)[C@]1(C(=O)N2)[C@H](C(=O)N2CCc3cc(OC)c(OC)cc3C2)[C@H]2C(=O)O[C@H](c3ccccc3)[C@H](c3ccccc3)N2[C@@H]1c1ccc(O)cc1)C(=O)OC | 1.58 (inactive) | -0.321 | 6.21 (inactive) | 1.93 (inactive) | 1.93 (inactive) | 0.958 (inactive) | 0.125 | -0.0647 (inactive) | -1.83 (inactive) | 0.121
COC(=O)[C@@]1(Cc2ccc(F)cc2)[C@H]2c3cc(C(=O)N4CCCC4)n(Cc4ccccc4)c3C[C@H]2CN1C(=O)c1ccccc1 | -1.25 (inactive) | 0.216 | 4.64 (inactive) | 0.899 (inactive) | 2.65 (inactive) | 1.26 (inactive) | 0.178 | -0.165 (inactive) | 0.648 (inactive) | -1.48
COCCCNC(=O)[C@@H]1c2ccccc2C(=O)N(c2ccc(C)cn2)[C@H]1c1ccc(CO)cc1 | -0.889 (inactive) | -0.0984 | 1.21 (inactive) | -0.205 (inactive) | 1.74 (inactive) | 0.205 (inactive) | -0.112 | 0.837 (inactive) | -0.797 (inactive) | -0.00783
Cc1ccc(C(C)CC(O)C2C=CC3C(=O)N(Cc4ccccc4)C(=O)C3N2n2cnnc2)o1 (stereo not given) | -1.44 (inactive) | 1.21 | 2.31 (inactive) | 0.793 (inactive) | 0.809 (inactive) | 0.709 (inactive) | -0.63 | -0.168 (inactive) | -1.78 (inactive) | -2.17
COc1ccccc1CN1C(=O)c2ccccc2[C@@]2(Cc3ccccc3N(C3CC3)C2=O)[C@@H]1c1ccc(CO)cc1 | -0.685 (inactive) | -0.235 | 0.162 (inactive) | -0.0183 (inactive) | -0.108 (inactive) | 0.23 (inactive) | -0.243 | -0.161 (inactive) | 0.394 (inactive) | 1.04
COC(=O)[C@@]1(Cc2ccc(F)cc2)[C@H]2c3cc(C(=O)N(C)C)n(Cc4ccc(C)c(F)c4F)c3C[C@H]2CN1C(=O)c1ccccc1 | -0.165 (inactive) | 0.159 | 5.08 (inactive) | 1.21 (inactive) | 0.306 (inactive) | 0.813 (inactive) | 0.101 | 0.561 (inactive) | -0.0461 (inactive) | 0.169
CCCc1cc2c(n1Cc1ccc(OC)cc1)C(C)C1CN(C(=O)c3ccccc3)C(C)(C(=O)OC)C21 (stereo not given) | -2.02 (inactive) | 1.1 | 3.99 (inactive) | 0.713 (inactive) | 1.27 (inactive) | 0.25 (inactive) | -0.57 | -1.55 (inactive) | -3.23 (inactive) | -3.28
O=C1OCC=C[C@H]2OC34C=CCN(CCN5CCOCC5)C(=O)[C@H]3N(CCCCCO)C(=O)[C@@H]4[C@@H]12 (stereo not given in full) | -0.457 (inactive) | -0.045 | 1.69 (inactive) | 0.526 (inactive) | 1.5 (inactive) | 0.0882 (inactive) | 2.31 | 0.922 (inactive) | 0.379 (inactive) | 2.1
CC(C)C(CO)N1C(=O)[C@@H]2[C@H]3C(=O)OCC=C[C@H]3OC23C=CCN(CCN2CCOCC2)C(=O)[C@@H]13 (stereo not given in full) | -0.706 (inactive) | -0.263 | 0.897 (inactive) | -0.136 (inactive) | 0.675 (inactive) | 0.0875 (inactive) | -0.679 | 1.26 (inactive) | 0.258 (inactive) | 2.02
COCC(=C=CC[C@@H](O)c1ccccc1OCCO)C[C@@H](O)COCc1ccccc1 | 2.01 (inactive) | 0.455 | 6.15 (inactive) | -0.29 (inactive) | 0.66 (inactive) | -1.22 (inactive) | 0.719 | 0.547 (inactive) | 1.31 (inactive) | -1.66
O=C1O[C@@H](c2ccccc2)[C@@H](c2ccccc2)N2[C@@H](c3ccc(O)cc3)[C@]3(C(=O)Nc4ccc(C#CC5(O)CCCCCC5)cc43)[C@@H](C(=O)N3CCN(c4ncccn4)CC3)[C@H]12 | 1.36 (inactive) | 0.214 | 0.0075 (inactive) | -0.443 (inactive) | -5.11 (inactive) | -0.195 (inactive) | -0.181 | 1.07 (inactive) | 0.74 (inactive) | 0.443
CN1C(=O)C2C=CC(C(O)C3CCCCC3)N(N(c3ccccc3)c3ccccc3)C2C1=O (stereo not given) | -1.11 (inactive) | 0.344 | 0.801 (inactive) | 1.09 (inactive) | 0.332 (inactive) | 0.926 (inactive) | -1.47 | -0.557 (inactive) | -0.635 (inactive) | -0.0135
CN(C)CCCCCCNC(=O)[C@@H]1C[C@@H]2C(=O)NCC(=O)N2[C@@H]1c1ccc(O)cc1 | -0.407 (inactive) | 0.298 | 0.755 (inactive) | -0.296 (inactive) | 0.794 (inactive) | -0.114 (inactive) | -0.341 | -0.289 (inactive) | 0.12 (inactive) | 0.524
C=CCNC(=O)[C@@H]1[C@H]2C(=O)O[C@H](c3ccccc3)[C@H](c3ccccc3)N2[C@H](c2ccc(O)cc2)[C@@]12C(=O)Nc1ccc(C#CCCO)cc12 | 1.79 (inactive) | -0.495 | 2.1 (inactive) | -0.785 (inactive) | -0.534 (inactive) | -1.86 (inactive) | 0.727 | 0.422 (inactive) | -0.449 (inactive) | 0.425
NC(=O)[C@@H]1[C@H]2C(=O)O[C@H](c3ccccc3)[C@H](c3ccccc3)N2[C@H](c2ccccc2OCCO)[C@@]12C(=O)Nc1ccc(C#CCCO)cc12 | 1.41 (inactive) | -0.0464 | 14.3 (active) | 0.966 (inactive) | -2.23 (inactive) | -1.18 (inactive) | 1.02 | 2.03 (inactive) | 1.18 (inactive) | 1.02
CN(C)CCCN1C(=O)[C@@]2(Cc3ccccc31)c1ccccc1C(=O)N(Cc1ccccc1)[C@H]2c1ccc(CO)cc1 | 0.0234 (inactive) | -0.193 | -0.0561 (inactive) | -0.952 (inactive) | 0.182 (inactive) | -1.33 (inactive) | 2.05 | -2.34 (inactive) | -2.82 (inactive) | -2.96
C=CCN1C(=O)[C@@]2(O[C@@H](CCO)[C@H]([Si](C)(C)c3ccc(OC)cc3)[C@H]2C)c2cc(NC(=O)[C@H](C)O)ccc21 | 0.301 (inactive) | -0.0879 | 23 (active) | 6.92 (inactive) | 0.903 (inactive) | 1.62 (inactive) | 0.29 | -0.54 (inactive) | 0.552 (inactive) | -0.335
COC(=O)[C@@]1(Cc2ccc(F)cc2)[C@H]2c3cc(C(=O)N(C)C)n(CCSCCO)c3C[C@H]2CN1C(=O)c1ccccc1 | -0.683 (inactive) | -0.0901 | 0.621 (inactive) | -0.383 (inactive) | -0.662 (inactive) | 0.397 (inactive) | -0.426 | 0.746 (inactive) | -0.303 (inactive) | -0.572
C=C[C@H](C)[C@H](OC(=O)Nc1ccc(SC)cc1)c1ccc(O)c2ccccc12 | -1.61 (inactive) | -1.01 | 28.9 (active) | 10.2 (active) | 2.13 (inactive) | 0.867 (inactive) | 0.451 | -5.46 (inactive) | -0.825 (inactive) | 1.76
COC(=O)[C@]1(Cc2ccccc2CN=[N+]=[N-])N=C(c2ccc(OCCCO)cc2)O[C@@H]1c1ccccc1 | -0.453 (inactive) | 0.14 | 27.8 (active) | 26.4 (active) | -0.232 (inactive) | 6.71 (inactive) | 0.008 | -2.2 (inactive) | -1.59 (inactive) | -2.6
O=C(N1CCOCC1)[C@@]1(CCS(=O)(=O)c2ccccc2)COC(c2ccc(OCCCO)cc2)=N1 | 1.04 (inactive) | -0.356 | 23.8 (active) | 9.6 (active) | 1.75 (inactive) | 1.3 (inactive) | -0.713 | -1.79 (inactive) | 0.44 (inactive) | -0.597
O=C1NC(=O)C2C1C=CC(C(O)c1ccc3c(c1)OCO3)N2Nc1ccc(Cl)cc1Cl (stereo not given) | -3.85 (inactive) | 0.0861 | 7.58 (inactive) | 1.84 (inactive) | -0.254 (inactive) | 1.56 (inactive) | -0.593 | -0.0436 (inactive) | -5.24 (inactive) | -3.26
NC(=O)[C@H]1[C@@H]2C(=O)O[C@@H](c3ccccc3)[C@@H](c3ccccc3)N2[C@@H](c2ccc(O)cc2)[C@]12C(=O)Nc1ccc(C#CC3(O)CCCCCC3)cc12 | 0.359 (inactive) | 0.354 | 2.63 (inactive) | -0.436 (inactive) | 0.67 (inactive) | -1.08 (inactive) | 1.54 | 0.487 (inactive) | -0.429 (inactive) | -2.14
COCCOC(=O)N1C(=O)[C@@]2(c3ccccc31)[C@H](c1ccccc1OCCO)N1[C@H](c3ccccc3)[C@H](c3ccccc3)OC(=O)[C@H]1[C@@H]2C(=O)N1CCc2cc(OC)c(OC)cc2C1 | 0.0509 (inactive) | 0.433 | 2.79 (inactive) | 1.2 (inactive) | 1.68 (inactive) | 0.654 (inactive) | 0.0753 | 1.15 (inactive) | 0.39 (inactive) | -0.157
[N-]=[N+]=Nc1ccccc1[C@@H]1OC(c2ccc(OCCCO)cc2)=N[C@]1(CCS(=O)(=O)c1ccccc1)C(=O)NCc1ccccc1 | 0.871 (inactive) | 1.01 | 28 (active) | 23.5 (active) | 1.29 (inactive) | 4.33 (inactive) | -0.309 | -1.86 (inactive) | 0.642 (inactive) | 1.15
